This is a sample that favours compounds with a hit; in the whole collection about 17% have one here.
ATXN2 expr inh: Primary qHTS for Inhibitors of ATXN expression; HEK-293 ATXN2-luciferase reporter, luminescence, 24 h; Potency, µM (top dose mostly 57 µM), hits mostly inhibitors; 360,000 tested, 0.72% active; also: nearly all actives have a fitted effect of over 55% in size
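ATXN2-luciferase reporter cells (luciferase flanked by upstream and downstream ATXN2 gene portions) were treated 24 h at 37 °C with compounds at up to 57 uM. SteadyGlo luminescence gave expression; GF-AFC fluorescence gave viability.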
ATXN viability: Viability Counterscreen for Primary qHTS for Inhibitors of ATXN expression. S2 cells (HEK-293 line with an ATXN2-luciferase reporter) viability, CellTiter-Fluor protease fluorescence, 24 h. Potency, µM (highest dose often 56.7 µM), most hits filed as cytotoxic. 400,000 tested, 0.49% active. AID 651635, 2014; also: nearly all actives have a fitted effect of over 40% in size
DT40 TDP1 CPT: qHTS for Inhibitors of human tyrosyl-DNA phosphodiesterase 1 (TDP1): qHTS in cells in presence of CPT; chicken DT40 Tdp1-/-;hTDP1 cells + 20 nM CPT, ATP luminescence, 48 h; Potency, µM (top dose mostly 46.2 µM), hits mostly inhibitors; 420,000 tested, 12% active; also: nearly all actives have a fitted effect of over 55% in size
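Chicken DT40 Tdp1-/- cells stably complemented with human TDP1 were seeded at 400 cells/well in medium containing 20 nM camptothecin, exposed to pin-transferred compounds, and grown at 37 °C for at least 48 hr. Viability was read as ATP luminescence.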
TDP1 cell noCPT: qHTS for Inhibitors of human tyrosyl-DNA phosphodiesterase 1 (TDP1): qHTS in cells in absence of CPT | Potency, µM (titrated, usually from 46.2 µM), actives largely listed as inhibitors | AID 686978, 2013 | 420,000 tested, 15% active | DT40 Tdp1-/- hTDP1 cells, no CPT, ATP luminescence, 48 h; also: nearly all actives have a fitted effect of over 55% in size
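Cells were dispensed at 400 per well, compounds added by pin tool, plates incubated ≥48 hr at 37 °C, then CellTiter-Glo added for 30 min at room temperature before luminescence reading. Line: DT40 Tdp1-/- complemented with hTDP1; camptothecin omitted.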
TGFb SMAD3 inh: qHTS for Inhibitors of TGF-b. HepG2 CAGA-GFP TGF-b/SMAD3 reporter, GFP fluorescence, 18 h; TGF-beta stimulated, 500 pg/mL final. Potency, µM (doses to about 46.1 µM), actives largely listed as inhibitors. 410,000 tested, 1.2% active. AID 588855, 2011; also: nearly all actives have a fitted effect of over 65% in size
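HEPG2 CAGA-GFP cells (1000/well, DMEM with 1% FBS) were pre-incubated 2 h at 37 degrees C, given compound by pin tool, then stimulated with TGF-beta at 500 pg/mL final for 18 h before per-cell GFP fluorescence imaging.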
HepG2 tox: qHTS for Inhibitors of TGF-b: Cytotox Counterscreen | Potency, µM (highest dose often 46.1 µM), usual class: cytotoxic | 410,000 tested, 0.76% active | AID 588856, 2011 | HepG2 CAGA-GFP viability, ATP luminescence, 18 h
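HepG2 CAGA-GFP cells (1000/well, DMEM with 1% FBS) received compound, then TGF-beta at 500 pg/mL final, and were incubated 18 hours at 37 degrees C. Viability was read by CellTiter-Glo luminescence. Media-only wells were set as complete cell-killing and DMSO as no toxicity.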
Each line names hits and unclear results; the compound was inactive in the other large screens. Calls follow the shape of the dose curve; as a rule, active = well fitted curve in the direction sought with a large enough effect; inconclusive = small, poorly fitted or top-dose-only effect, or another doubt; inactive = no such curve, though single readings can be large; an effect the other way counts as inactive or inconclusive.

COc1ccc(C2C(C#N)=C(N)Oc3c2ccc2cccnc32)cc1OC (stereo not given)	DT40 TDP1 CPT 3.3µM, TDP1 cell noCPT 2.6µM
Cc1ccc([C@H]2Nc3ccc(S(=O)(=O)Nc4cccc(Cl)c4C)cc3[C@H]3C=CC[C@H]32)cc1	DT40 TDP1 CPT inconclusive, TDP1 cell noCPT inconclusive (no result: ATXN2 expr inh, ATXN viability)
COc1ccc(C2=NOC(c3nnc(-c4ccccc4)o3)C2)cc1 (stereo not given)	none
O=C(OCC1CCCO1)c1ccc2c(c1)N(Cc1ccc(F)cc1)C(=O)c1ccccc1S2(=O)=O (stereo not given)	ATXN viability inconclusive
NC1=NC(=O)/C(=C\c2ccc(-c3ccccc3[N+](=O)[O-])o2)S1	DT40 TDP1 CPT 11µM, TDP1 cell noCPT inconclusive (no result: ATXN2 expr inh, ATXN viability, TGFb SMAD3 inh, HepG2 tox)
O=C(CSc1nc2ccccc2c(=O)[nH]1)c1cccs1	DT40 TDP1 CPT 8.2µM, TDP1 cell noCPT 16µM
COc1ccc(NC2CCCN(C(=O)COc3ccc(C(C)=O)cc3)C2)cc1 (stereo not given)	none (no result: ATXN2 expr inh)
COc1ccc(NC(=O)CC2C(=O)N(C)C(=S)N2CCc2ccc(F)cc2)cc1 (stereo not given)	DT40 TDP1 CPT inconclusive, TDP1 cell noCPT inconclusive, TGFb SMAD3 inh inconclusive
Cc1cc(C)nc(NC(=O)/C=C/c2ccccc2Cl)c1	TDP1 cell noCPT inconclusive
CCc1c(-c2cccc(OC)c2)ncn1Cc1cccc(-c2ccccc2)c1	DT40 TDP1 CPT 6.5µM, TDP1 cell noCPT 8.2µM (no result: ATXN2 expr inh, ATXN viability, TGFb SMAD3 inh, HepG2 tox)
Cc1ccc(S(=O)(=O)N(C)C[C@H]2OCc3cn(nn3)CCCC(=O)N([C@H](C)CO)C[C@@H]2C)cc1	none
COC(=O)c1ccc(C(NC(=O)OCc2ccccc2)/C(C)=C/[C@@H](C)C(=O)NCc2ccc(-c3ccccc3)cc2)cc1 (stereo not given in full)	DT40 TDP1 CPT inconclusive, TDP1 cell noCPT inconclusive
O=C1c2ccccc2C(c2nc3ccccc3[nH]2)N1Cc1ccco1 (stereo not given)	none
CCCn1c2ccccc2c2cnn(CC(=O)N(C)c3ccc(F)cc3)c(=O)c21	DT40 TDP1 CPT 18µM, TDP1 cell noCPT 18µM
CC(C)Cn1c(SCC(=O)NC(=O)NC2CCCC2)nc2ccccc21	DT40 TDP1 CPT 26µM, TDP1 cell noCPT 16µM, TGFb SMAD3 inh inconclusive
CCN(C(=O)COC(=O)CCOc1ccc(C(C)(C)C)cc1)c1c(N)n(Cc2ccccc2)c(=O)[nH]c1=O	ATXN2 expr inh inconclusive, ATXN viability inconclusive, DT40 TDP1 CPT 12µM, TDP1 cell noCPT 3.7µM
CCCCNC(=O)C1(C)CCN1C(=O)c1cccnc1Oc1ccccc1 (stereo not given)	none
Clc1ccccc1CNCC1CCC(CNCc2ccccc2Cl)CC1 (stereo not given)	DT40 TDP1 CPT 2.99µM, TDP1 cell noCPT 2.99µM (no result: ATXN2 expr inh, ATXN viability, TGFb SMAD3 inh, HepG2 tox)
CC(OC(=O)CCCSc1nc2ccccc2s1)C(=O)NC(N)=O (stereo not given)	none
CN(C)S(=O)(=O)c1ccc(Cl)c(C(=O)OCC(=O)c2ccco2)c1	none
CCC(CO)Oc1cc(NCc2ccc(OC)cc2)c2ncn(C(C)C)c2c1 (stereo not given)	DT40 TDP1 CPT inconclusive, TDP1 cell noCPT inconclusive, TGFb SMAD3 inh inconclusive
COc1cc(C(=O)NCC(c2ccco2)N2CCCC2)ccc1OCc1ccc(Cl)cc1Cl (stereo not given)	DT40 TDP1 CPT inconclusive, TDP1 cell noCPT 23µM, TGFb SMAD3 inh inconclusive (no result: ATXN2 expr inh, ATXN viability)
COc1ccc(/C=C/C(O)=C2/C(=O)N(C)C3(C)CC2c2ccccc2O3)cc1 (stereo not given)	ATXN2 expr inh inconclusive, DT40 TDP1 CPT 23µM, TDP1 cell noCPT 21µM
O=C(Nc1cccc(S(=O)(=O)C(F)F)c1)c1ccc(S(=O)(=O)N2CCOCC2)cc1	TDP1 cell noCPT 18µM
O=C1NC(=O)C(=Cc2ccc(-c3ccc(F)cc3O)o2)S1	none (no result: ATXN viability, DT40 TDP1 CPT, TDP1 cell noCPT, TGFb SMAD3 inh, HepG2 tox)
Cc1ccc(C)c(S(=O)(=O)N2CCCC2CNC(=O)C(=O)Nc2ccccc2)c1 (stereo not given)	ATXN viability inconclusive, TDP1 cell noCPT inconclusive (no result: ATXN2 expr inh)

Screens (PubChem)
